These results are taken from ChEMBL document CHEMBL1961873, “Compounds: GSK PKIS; Assays: Nanosyn kinase panel” (2012).

For assay [1], the target named is Glycogen synthase kinase-3 beta (Homo sapiens) (UniProt P49841). The following applies: at 1 µM.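 Further: reported values are mean percent inhibition of GSK3B.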
The target of assay [2] is Homeodomain-interacting protein kinase 1 (Homo sapiens) (UniProt Q86Z02). The conditions noted are these: at 0.1 µM.
For assay [3] the target is unchanged. The conditions noted are these: at 1 µM.
Assay [4] deals with T1, Homeodomain-interacting protein kinase 4 (Homo sapiens) (UniProt Q8NE63).
T1 sequence (whole entry): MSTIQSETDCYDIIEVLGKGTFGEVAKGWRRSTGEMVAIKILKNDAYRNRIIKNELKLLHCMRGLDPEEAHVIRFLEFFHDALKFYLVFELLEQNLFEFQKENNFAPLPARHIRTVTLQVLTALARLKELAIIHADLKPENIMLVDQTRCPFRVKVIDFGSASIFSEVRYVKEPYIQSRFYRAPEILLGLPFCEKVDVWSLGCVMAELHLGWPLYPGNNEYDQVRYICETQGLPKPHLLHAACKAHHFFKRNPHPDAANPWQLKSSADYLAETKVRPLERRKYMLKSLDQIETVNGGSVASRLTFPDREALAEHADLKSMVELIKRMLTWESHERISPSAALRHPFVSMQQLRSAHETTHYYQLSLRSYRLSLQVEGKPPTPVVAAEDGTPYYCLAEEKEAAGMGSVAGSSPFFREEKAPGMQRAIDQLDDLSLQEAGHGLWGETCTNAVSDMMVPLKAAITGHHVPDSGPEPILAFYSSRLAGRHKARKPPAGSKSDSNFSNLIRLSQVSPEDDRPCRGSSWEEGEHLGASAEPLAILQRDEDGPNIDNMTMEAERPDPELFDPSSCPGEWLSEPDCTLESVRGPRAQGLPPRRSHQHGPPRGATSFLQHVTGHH
The following applies: at 0.1 µM.

In assay [5] the target is T1, Homeodomain-interacting protein kinase 4 (Homo sapiens). The conditions noted are these: at 1 µM.
For assay [6], the target named is Mitogen-activated protein kinase 9 (Homo sapiens) (UniProt P45984). The conditions noted are these: at 0.1 µM.
Chain of Mitogen-activated protein kinase 9 (Homo sapiens) (P45984 whole entry, looked up): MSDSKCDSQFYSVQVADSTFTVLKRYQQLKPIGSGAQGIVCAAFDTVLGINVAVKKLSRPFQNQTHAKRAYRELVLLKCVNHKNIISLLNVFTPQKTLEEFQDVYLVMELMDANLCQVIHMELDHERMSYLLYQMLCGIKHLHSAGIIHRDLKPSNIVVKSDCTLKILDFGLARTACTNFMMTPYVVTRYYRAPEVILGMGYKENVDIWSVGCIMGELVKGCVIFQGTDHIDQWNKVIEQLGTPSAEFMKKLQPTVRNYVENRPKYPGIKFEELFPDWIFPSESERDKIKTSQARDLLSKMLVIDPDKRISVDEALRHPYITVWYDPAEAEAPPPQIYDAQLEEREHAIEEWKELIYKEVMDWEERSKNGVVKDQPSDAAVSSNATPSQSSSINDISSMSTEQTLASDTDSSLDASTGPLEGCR
Assay [7] shares this target. The following applies: at 1 µM.
Assay [8] concerns the target Mitogen-activated protein kinase 1 (Homo sapiens) (UniProt P28482). The conditions noted are these: at 0.1 µM.
For assay [9] the target is unchanged. The conditions noted are these: at 1 µM.
In assay [10] the target is Mitogen-activated protein kinase 3 (Homo sapiens) (UniProt P27361). The conditions noted are these: at 0.1 µM.
Chain of Mitogen-activated protein kinase 3 (Homo sapiens) (P27361 whole entry): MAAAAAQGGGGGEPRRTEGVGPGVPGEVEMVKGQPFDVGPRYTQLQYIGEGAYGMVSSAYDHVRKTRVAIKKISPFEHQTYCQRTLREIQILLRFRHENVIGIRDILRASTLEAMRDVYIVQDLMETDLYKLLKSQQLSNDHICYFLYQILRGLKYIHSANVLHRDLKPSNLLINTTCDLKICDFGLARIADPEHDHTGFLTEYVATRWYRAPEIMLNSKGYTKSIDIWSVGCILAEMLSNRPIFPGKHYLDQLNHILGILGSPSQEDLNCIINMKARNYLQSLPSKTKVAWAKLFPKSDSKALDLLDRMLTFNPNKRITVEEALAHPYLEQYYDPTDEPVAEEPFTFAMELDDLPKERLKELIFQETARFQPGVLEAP
The target is the same in assay [11]. The conditions noted are these: at 1 µM.
Assay [12] has as its target SRSF protein kinase 3 (Homo sapiens) (UniProt Q9UPE1). The conditions noted are these: at 0.1 µM.
For assay [13] the target is unchanged. The following applies: at 1 µM.
The target of assay [14] is Mitogen-activated protein kinase 14 (Homo sapiens) (UniProt Q16539). The following applies: at 0.1 µM.
Chain of Mitogen-activated protein kinase 14 (Homo sapiens) (Q16539 whole entry): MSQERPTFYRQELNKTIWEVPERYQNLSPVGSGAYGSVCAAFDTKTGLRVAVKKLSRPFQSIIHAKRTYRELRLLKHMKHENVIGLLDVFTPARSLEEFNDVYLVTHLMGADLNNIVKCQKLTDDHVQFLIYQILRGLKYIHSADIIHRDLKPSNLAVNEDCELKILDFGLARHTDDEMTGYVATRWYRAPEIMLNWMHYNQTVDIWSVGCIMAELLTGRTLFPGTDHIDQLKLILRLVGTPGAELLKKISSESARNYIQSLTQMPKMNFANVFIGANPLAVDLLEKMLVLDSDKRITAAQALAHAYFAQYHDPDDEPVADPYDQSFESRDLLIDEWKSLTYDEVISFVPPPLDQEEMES
Assay [15] has the same target. The conditions noted are these: at 1 µM.
The target of assay [16] is Mitogen-activated protein kinase 11 (Homo sapiens) (UniProt Q15759). The following applies: at 0.1 µM.
Chain of Mitogen-activated protein kinase 11 (Homo sapiens) (Q15759 whole entry): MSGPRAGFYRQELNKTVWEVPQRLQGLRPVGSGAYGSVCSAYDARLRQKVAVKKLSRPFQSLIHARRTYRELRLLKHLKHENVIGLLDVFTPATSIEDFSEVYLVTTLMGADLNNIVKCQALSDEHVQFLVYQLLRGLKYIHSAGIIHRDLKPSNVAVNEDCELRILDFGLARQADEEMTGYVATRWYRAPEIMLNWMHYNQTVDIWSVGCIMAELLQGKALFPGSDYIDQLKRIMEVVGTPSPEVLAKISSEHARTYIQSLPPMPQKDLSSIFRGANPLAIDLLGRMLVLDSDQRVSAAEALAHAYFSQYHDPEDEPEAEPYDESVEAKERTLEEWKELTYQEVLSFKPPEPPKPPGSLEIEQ
The target is the same in assay [17]. The following applies: at 1 µM.
Assay [18] concerns the target T2, Mitogen-activated protein kinase 13 (Homo sapiens) (UniProt O15264).
T2 sequence (whole entry): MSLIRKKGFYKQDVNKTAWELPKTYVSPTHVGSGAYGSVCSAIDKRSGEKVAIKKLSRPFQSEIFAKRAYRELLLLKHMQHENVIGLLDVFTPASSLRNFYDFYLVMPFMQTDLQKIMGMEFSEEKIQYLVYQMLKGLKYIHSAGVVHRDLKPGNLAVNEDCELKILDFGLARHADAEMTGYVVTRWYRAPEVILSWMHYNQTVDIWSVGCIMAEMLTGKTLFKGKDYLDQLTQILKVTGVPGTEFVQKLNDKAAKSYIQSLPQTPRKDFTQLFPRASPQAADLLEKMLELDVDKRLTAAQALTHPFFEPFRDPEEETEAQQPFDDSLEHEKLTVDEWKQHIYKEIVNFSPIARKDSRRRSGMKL
The following applies: at 0.1 µM.

In assay [19] the target is T2, Mitogen-activated protein kinase 13 (Homo sapiens). The conditions noted are these: at 1 µM.
Assay [20] deals with T3, Mitogen-activated protein kinase 12 (Homo sapiens) (UniProt P53778).
T3 sequence (whole entry): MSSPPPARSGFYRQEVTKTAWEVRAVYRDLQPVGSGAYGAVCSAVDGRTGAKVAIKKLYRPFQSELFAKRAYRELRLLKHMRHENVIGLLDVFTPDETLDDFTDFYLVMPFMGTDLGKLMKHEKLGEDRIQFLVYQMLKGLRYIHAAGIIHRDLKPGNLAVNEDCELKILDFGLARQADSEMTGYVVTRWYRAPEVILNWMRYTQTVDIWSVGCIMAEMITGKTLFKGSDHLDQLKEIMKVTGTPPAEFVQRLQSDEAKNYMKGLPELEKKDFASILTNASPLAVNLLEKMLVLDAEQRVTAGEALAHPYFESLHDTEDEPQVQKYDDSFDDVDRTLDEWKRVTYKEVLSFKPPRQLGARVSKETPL
The following applies: at 0.1 µM.

Chain of Homeodomain-interacting protein kinase 1 (Homo sapiens) (Q86Z02 whole entry, looked up): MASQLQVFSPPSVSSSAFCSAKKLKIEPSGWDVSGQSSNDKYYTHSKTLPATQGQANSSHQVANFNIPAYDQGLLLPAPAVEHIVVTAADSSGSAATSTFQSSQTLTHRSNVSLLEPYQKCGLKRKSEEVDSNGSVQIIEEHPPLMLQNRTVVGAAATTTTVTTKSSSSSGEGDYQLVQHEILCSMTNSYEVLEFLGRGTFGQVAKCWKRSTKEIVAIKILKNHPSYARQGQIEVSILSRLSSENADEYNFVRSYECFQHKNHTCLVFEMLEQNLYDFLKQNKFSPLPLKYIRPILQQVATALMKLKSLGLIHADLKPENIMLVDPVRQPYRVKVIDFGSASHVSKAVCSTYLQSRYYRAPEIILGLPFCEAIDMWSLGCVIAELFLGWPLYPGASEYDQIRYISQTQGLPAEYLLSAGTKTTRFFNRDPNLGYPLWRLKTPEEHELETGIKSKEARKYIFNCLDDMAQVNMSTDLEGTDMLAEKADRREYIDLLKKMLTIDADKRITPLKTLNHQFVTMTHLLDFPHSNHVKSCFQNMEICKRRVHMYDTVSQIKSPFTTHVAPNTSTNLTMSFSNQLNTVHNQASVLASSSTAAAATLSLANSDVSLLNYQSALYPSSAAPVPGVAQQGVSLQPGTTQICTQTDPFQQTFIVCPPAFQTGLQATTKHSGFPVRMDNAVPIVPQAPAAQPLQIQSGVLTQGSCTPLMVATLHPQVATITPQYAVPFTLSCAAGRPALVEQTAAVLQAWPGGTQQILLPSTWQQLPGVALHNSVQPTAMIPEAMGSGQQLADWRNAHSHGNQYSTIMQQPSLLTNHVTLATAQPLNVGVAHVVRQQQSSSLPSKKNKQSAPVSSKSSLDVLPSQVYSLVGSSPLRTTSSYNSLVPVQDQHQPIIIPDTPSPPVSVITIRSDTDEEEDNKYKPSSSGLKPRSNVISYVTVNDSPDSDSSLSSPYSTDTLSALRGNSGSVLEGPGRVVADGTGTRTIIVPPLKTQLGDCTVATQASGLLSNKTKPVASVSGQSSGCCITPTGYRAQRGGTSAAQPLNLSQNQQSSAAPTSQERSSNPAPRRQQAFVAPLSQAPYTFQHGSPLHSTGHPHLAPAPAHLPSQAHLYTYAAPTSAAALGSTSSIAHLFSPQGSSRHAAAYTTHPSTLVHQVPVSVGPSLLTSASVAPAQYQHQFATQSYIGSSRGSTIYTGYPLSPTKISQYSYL
Chain of Mitogen-activated protein kinase 1 (Homo sapiens) (P28482 whole entry): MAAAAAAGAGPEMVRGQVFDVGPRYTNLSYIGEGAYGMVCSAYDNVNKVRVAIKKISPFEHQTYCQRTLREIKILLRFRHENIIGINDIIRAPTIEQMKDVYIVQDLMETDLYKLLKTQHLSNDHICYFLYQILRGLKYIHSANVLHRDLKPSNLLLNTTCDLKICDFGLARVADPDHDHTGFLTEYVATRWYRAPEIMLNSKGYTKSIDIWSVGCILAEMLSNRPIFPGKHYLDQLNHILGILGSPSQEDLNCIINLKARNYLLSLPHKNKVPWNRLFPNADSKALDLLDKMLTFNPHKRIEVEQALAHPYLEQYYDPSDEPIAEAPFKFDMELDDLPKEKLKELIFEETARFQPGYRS
Chain of Glycogen synthase kinase-3 beta (Homo sapiens) (P49841 whole entry, looked up): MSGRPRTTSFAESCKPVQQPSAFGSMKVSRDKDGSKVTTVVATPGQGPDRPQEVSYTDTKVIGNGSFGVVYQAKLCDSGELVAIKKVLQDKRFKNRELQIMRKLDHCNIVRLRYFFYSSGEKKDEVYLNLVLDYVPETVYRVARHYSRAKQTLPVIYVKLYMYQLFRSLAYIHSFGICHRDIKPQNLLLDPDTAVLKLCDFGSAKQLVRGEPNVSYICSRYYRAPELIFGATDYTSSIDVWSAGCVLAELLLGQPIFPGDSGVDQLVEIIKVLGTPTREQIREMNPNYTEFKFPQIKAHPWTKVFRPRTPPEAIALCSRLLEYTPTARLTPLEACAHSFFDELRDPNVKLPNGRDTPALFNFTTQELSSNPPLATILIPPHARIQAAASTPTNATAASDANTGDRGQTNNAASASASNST
Chain of SRSF protein kinase 3 (Homo sapiens) (Q9UPE1 whole entry): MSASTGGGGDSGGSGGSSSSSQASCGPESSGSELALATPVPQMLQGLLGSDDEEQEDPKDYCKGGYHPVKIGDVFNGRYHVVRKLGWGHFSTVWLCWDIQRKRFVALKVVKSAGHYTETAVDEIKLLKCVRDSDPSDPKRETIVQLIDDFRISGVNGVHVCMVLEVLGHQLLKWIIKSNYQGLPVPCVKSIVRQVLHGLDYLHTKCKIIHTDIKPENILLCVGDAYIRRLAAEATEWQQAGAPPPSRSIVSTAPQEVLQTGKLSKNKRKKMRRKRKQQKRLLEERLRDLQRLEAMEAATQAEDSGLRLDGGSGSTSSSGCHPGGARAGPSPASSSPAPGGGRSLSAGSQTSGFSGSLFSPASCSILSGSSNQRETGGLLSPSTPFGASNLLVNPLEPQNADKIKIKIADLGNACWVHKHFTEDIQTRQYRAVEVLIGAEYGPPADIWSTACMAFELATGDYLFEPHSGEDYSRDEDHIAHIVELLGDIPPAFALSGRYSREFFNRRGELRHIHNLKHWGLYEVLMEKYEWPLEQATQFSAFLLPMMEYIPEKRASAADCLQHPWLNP

Turning to `NC(=O)c1cc(-c2ccc(F)cc2)cc(-c2ccncc2)c1N`, the inhibition in assay [1] is 1.12%; in [2], 1.44%; in assay [3], 0.21%; in [4], -0.23%; in [5], 2.98%; in assay [6], 3.69%. For the same compound, the inhibition in assay [7] was 2.06%; in assay [8], 4.92%; in [9], 5.18%; in assay [10], 3.25%; in assay [11] it was 3.05%; in [12], -2.8%. For the same compound, the inhibition in assay [13] is -1.27%; in assay [14] it was 6.13%; in assay [15], 8.6%; in [16], 2.26%; in [17] it was 5.45%; in assay [18] it was 2.57%. Further, the values for the inhibition in assay [19] and in [20] were 3.93% and 4.51%, respectively.
For `CCS(=O)(=O)c1ccc(OC)c(Nc2ncc(-c3cccc(-c4ccccc4F)c3)o2)c1`, the inhibition in assay [1] came to 7.6%; in assay [2], 1.49%; in [3] it was 6.56%; in assay [4], 3.89%; in assay [5], 17.3%; in [6], 0.09%. Also, the inhibition was 6.86% in assay [7]; -1.77% in assay [8]; -3.35% in assay [9]; -2.17% in assay [10]; 0.15% in [11]; 0.74% in assay [12]. The inhibition in assay [13] was found to be 1.45%; in assay [14] it was 5.17%; in [15] it was 8.57%; in [16], 0.03%; in assay [17], 4.77%; in assay [18] it was 3.85%. In addition, the results for the inhibition in assay [19] and in assay [20] were -0.94% and -2.59%, respectively.
For `C#Cc1cccc(Nc2ncnc3ccc(OCCCCNCCS(C)(=O)=O)cc23)c1`, the inhibition is 1.89% in assay [1]; -3.09% in assay [2]; -1.22% in assay [3]; 4.39% in assay [4]; 24.9% in assay [5]; 3.91% in assay [6]. Besides, the inhibition was 4.58% in [7]; 5.06% in assay [8]; 5.46% in assay [9]; 4.38% in assay [10]; 5.78% in assay [11]; -1.8% in assay [12]. The inhibition in assay [13] was -2.44%; in assay [14], 3.36%; in [15], 13.9%; in assay [16], 4.69%; in [17], 7.25%; in assay [18], 6.43%. Moreover, the results for the inhibition in [19] and in assay [20] were 4.8% and 1.66%, respectively.
As to `CN(C)CCCNc1nccc(-c2c(-c3ccc(F)cc3)nn3cc(C(F)(F)F)ccc23)n1`, the inhibition is 7.7% in assay [1]; -4.22% in [2]; 1.54% in assay [3]; 4.04% in [4]; 8.4% in assay [5]; 2.73% in assay [6]. Moreover, the inhibition came to 11% in assay [7]; 1.62% in assay [8]; 2.71% in assay [9]; 2.96% in assay [10]; 2.96% in assay [11]; 2.1% in [12]. The inhibition in assay [13] came to 6.95%; in assay [14] it was 17.8%; in assay [15], 67.8%; in assay [16], 5.1%; in assay [17], 17.9%; in assay [18] it was 1.74%. Moreover, the results for the inhibition in assay [19] and in assay [20] were 5.4% and 0.47%, respectively.
In the case of `CN(C)CCOc1ccc(-c2cc(-c3ccc4c(c3)CCC4=NO)c(-c3ccncc3)o2)cc1`, the inhibition in [1] is 0.28%; in assay [2] it was -5.92%; in [3], 2.06%; in assay [4], 0.15%; in [5], 2.98%; in assay [6] it was -1.3%. Further, the inhibition in assay [7] is 3.02%; in assay [8], -0.58%; in assay [9], 0.91%; in assay [10], -1.4%; in assay [11], 1.25%; in [12], -6.42%. The inhibition was -1.92% in [13]; -0.58% in assay [14]; 0.13% in [15]; -0.55% in [16]; 1.57% in [17]; -1.01% in [18]. Also, the inhibition is -2.49% in [19] and -0.25% in assay [20].
Take `CN(c1ccc(NC(=O)Nc2c(Cl)cccc2Cl)cc1)c1ccnc(Nc2cccc(CS(C)(=O)=O)c2)n1`: the inhibition was determined as 9.63% in assay [1]; 2.01% in assay [2]; 5.39% in assay [3]; 7.1% in assay [4]; 18.4% in assay [5]; 5.56% in assay [6]. In addition, the inhibition worked out at 8.85% in assay [7]; 3.03% in assay [8]; 2.83% in [9]; 2.56% in assay [10]; 4.66% in assay [11]; 0.97% in [12]. The inhibition is 2.4% in assay [13]; 2.39% in [14]; 3.34% in assay [15]; 1.5% in [16]; 4.6% in assay [17]; 1.53% in assay [18]. In addition, the values for the inhibition in [19] and in assay [20] were 1.46% and -0.44%, respectively.
